NPSR antagonist: neuropeptide S receptor (human) antagonism, cAMP; CHO-NPSR cells, cAMP TR-FRET, antagonist mode; actives 1% (n = 220,000); AID 1461; Q6W5P4; Potency, µM (series often up to 38.3 µM), inactives show top-dose activity change, negative = inhibition, usual class: inhibitors; note: nearly all actives have a fitted effect of over 50% in size
Target sequence (Q6W5P4 whole entry, looked up): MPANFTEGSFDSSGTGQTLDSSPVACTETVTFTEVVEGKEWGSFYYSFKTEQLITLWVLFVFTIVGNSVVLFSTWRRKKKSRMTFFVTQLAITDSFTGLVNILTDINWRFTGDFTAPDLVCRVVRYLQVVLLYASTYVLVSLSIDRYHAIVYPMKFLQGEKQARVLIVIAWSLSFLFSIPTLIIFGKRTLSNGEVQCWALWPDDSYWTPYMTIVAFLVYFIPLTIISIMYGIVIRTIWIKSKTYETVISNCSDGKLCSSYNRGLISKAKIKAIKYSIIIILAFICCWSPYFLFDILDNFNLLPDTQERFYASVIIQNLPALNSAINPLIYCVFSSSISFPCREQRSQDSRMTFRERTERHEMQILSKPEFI
GALK inh: inhibitors of human galactokinase. P51570. Purified GALK, Kinase-Glo residual ATP luminescence. Potency, µM (titrated, usually from 57.5 µM), for inactives: top-dose activity change, negative = inhibition, usual class: inhibitors. actives 0.007% (n = 270,000)
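The enzyme phosphorylates galactose (100 uM) using ATP (35 uM); inhibition is detected as higher residual ATP, quantified by bioluminescence after 1 h reaction at room temperature, pH 8.0.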
TrxR1 substrate: substrates of rat thioredoxin reductase 1; actives 0.01% (n = 390,000); AID 588456; purified TrxR1 substrate turnover, NADPH consumption readout; Potency, µM (doses to about 114 µM), for the others: at the top dose activity change, negative = substrate turnover; note: nearly all actives have a fitted effect of over 50% in size
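Rat TrxR1, dispensed at 90 nM, was prereduced with 400 uM NADPH (final) for 5 min at ~22 deg C, then incubated with compound 15 min before 400 uM selenite. A first-read NADPH fluorescence drop versus no-compound background flagged substrates.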
rTrxR1 inhibitor: blocks rat thioredoxin reductase 1 | O89049 | recombinant rTrxR1, NADPH fluorescence consumption, selenite substrate | Potency, µM (titrated, usually from 114 µM), without a hit: at the highest dose activity change, negative = inhibition, most hits filed as inhibitors | actives 1% (n = 390,000); note: nearly all actives have a fitted effect of over 65% in size
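Rat TrxR1 (90 nM in the dispensed reagent) was pre-reduced with 400 uM NADPH for 5 min at room temperature, then incubated with compound for 15 min. After 400 uM selenite was added, NADPH fluorescence (Ex 340/Em 450 nm) was followed for 8 min.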
Starred values were filed as active, the others as inactive; ? = inconclusive; / = no result shown; [ ] = another dose, or the depositor's remark. Shown are actives, neighbours in structure and some others; about 1.2% of the full set was active somewhere. Calls come from the whole dose curve; as a rule, active = well fitted curve in the direction sought with a large enough effect; inconclusive = small, poorly fitted or top-dose-only effect, or another doubt; inactive = no such curve, though single readings can be large; an effect the other way counts as inactive or inconclusive. % is set by controls: 0 for no effect and ±100 for the full control effect; potency is the fitted concentration of half-maximal effect.

SMILES	NPSR antagonist	GALK inh	TrxR1 substrate	rTrxR1 inhibitor
CN(C(=O)COC(=O)c1nc(Cl)c(Cl)c(Cl)c1Cl)C1CCS(=O)(=O)C1 (stereo unspecified)	-29.6%	6.4%	8.0%[57.1 µM]	14.1µM*
Cc1nn(-c2ccccc2)c2c1N(CC(=O)NCc1ccc(N(C)C)cc1)C(=O)CS2	/	/	0.1%[57.1 µM]	15.4%[57.1 µM]
Cc1ccccc1S(=O)(=O)Cc1ccc(C(=O)N(C)C2CCCCC2)o1	/	-6.1%	3.8%	56.2µM*
Cc1ccc(CSc2nc(-c3ccccc3C)nc3c2Cc2c(CO)cnc(C)c2O3)cc1	/	/	4.2%	8.2%
O=C(/C=C/c1ccc(Br)o1)OCc1ccccc1	-14.7%[46.1 µM]	-2.7%	-1.3%	?
Cc1ccc(Cn2ncc(Cl)c(Cl)c2=O)cc1	-47.0%	-0.2%	5.1%	6.31µM*
COc1cc2ccccc2cc1C(=O)OCC(=O)Nc1ccc(Br)cc1	/	/	16.6%	6.4%
CC(=O)O[C@]1(C(C)=O)CC[C@H]2[C@@H]3C[C@H](C)C4=CC(=O)CC[C@]4(C)[C@H]3CC[C@@]21C	2.51µM*	3.7%	-0.1%	9.2%
COc1ccccc1NC(=O)c1c(NCc2ccc(C)o2)sc2c1CCCCC2	/	/	2.1%[57.1 µM]	14.1µM*
Cc1ccc2onc(CC(=O)N3CCN(c4ccc(F)cc4)CC3)c2c1	/	/	-8.9%	?
COc1ccc(C(=O)/C=C/C(=O)N(CC(=O)NC2CCCCC2)CC2CCCO2)c(O)c1 (stereo unspecified)	?	-0.8%	-14.4%	1.26µM*
CC(=O)C12CCCCC1CC1[C@@H]3CC(C)C4=CC(=O)CC[C@]4(C)C3CC[C@@]12C (stereo partly specified)	/	-1.1%	2.2%	25.1%
Cc1ccc(OCC(=O)Nc2cc(-c3nc4cc(Cl)ccc4o3)ccc2C)c(C)c1	/	/	1.1%	17.6%
O=C(C[n+]1ccc2ccccc2c1)c1ccc(F)cc1	/	/	10.6%	-6.2%
O=C1NCCCc2c1oc1cc(Br)c(O)c(Br)c21	-14.6%[46.1 µM]	2.9%	1.0%	-14.7%
NC1=NC[C@@H](Cc2ccc(O)cc2)N1CCCCC1CCCCC1	5.01µM*	-4.9%	6.2%[57.1 µM]	11.0%[57.1 µM]
CC(C)(C)n1ncc2c(=O)n(Cc3ccc(Cl)c(F)c3)cnc21	/	/	4.6%	11.4%
O=C(c1ccccc1)c1ccc2nc(-c3ccco3)c(-c3ccco3)nc2c1	-59.6%	-5.0%	4.7%[57.1 µM]	2.82µM*
CCN(CC)c1ccc(NC(=O)C2COc3ccc(OC)cc3C2)c(C)c1 (stereo unspecified)	/	/	2.2%[57.1 µM]	4.2%[57.1 µM]
C1NNCC12CNNC2	/	/	3.4%	5.1%
O=C(NCCc1ccccc1)c1ccc2nc(-c3ccco3)c(-c3ccco3)nc2c1	?	0.1%	-1.4%	3.16µM*
COc1ccccc1-c1ccc(/C=C2\C=CC(=O)O2)o1	-20.8%	-2.7%	1.5%[57.1 µM]	14.1µM*
CCCS(=O)(=O)c1nc(S(=O)(=O)c2ccc(C)cc2)c(NCc2ccccn2)s1	-19.8%	1.0%	1.4%	20µM*
CN(C)c1ccc(/C=C/c2ccnc3ccccc23)cc1N	/	/	-12.9%	-22.4%
O=C(C[N+]1(CC(O)c2ccccc2)CCCCC1)c1ccccc1 (stereo unspecified)	/	/	5.6%	21.0%
Cc1cc(N)ccc1-n1c(C)ccc1C	-8.5%[46.1 µM]	2.3%	-9.4%	?
COC(=O)C1CCN(c2cc(=O)n(-c3ccc(OC)cc3)c(=O)[nH]2)CC1	-2.2%[46.1 µM]	1.9%	6.2%[57.1 µM]	28.2µM*
Cc1ccc(C)c(NC(=S)NC(NC(=O)Cc2cccc3ccccc23)C(Cl)(Cl)Cl)c1 (stereo unspecified)	7.94µM*	2.5%	-2.1%	13.1%
N#Cc1c(Sc2ncc(C(F)(F)F)cc2Cl)nsc1C/C=N\OCc1c(F)cccc1Cl	10µM*	-1.3%	-12.3%	?
COc1ccc(OC)c(NC(=O)CCN2CCN(c3ccccc3F)CC2)c1	-14.5%[46.1 µM]	-1.6%	-2.3%	-6.8%
